What follows are compounds tested against Focal adhesion kinase 1 (Homo sapiens) (UniProt Q05397) (assay: small-molecule microarray binders of FAK, primary screen, biochemical, 635/667 nm fluorescence, BSA, DTT (AID 1130;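 note: composite of spot emission at 667 nm and signal to noise over triplicate slides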)). Details: PTK2 binding, 635 nm fluorescence, higher = more signal.
Chain of Focal adhesion kinase 1 (Homo sapiens) (Q05397 whole entry, looked up): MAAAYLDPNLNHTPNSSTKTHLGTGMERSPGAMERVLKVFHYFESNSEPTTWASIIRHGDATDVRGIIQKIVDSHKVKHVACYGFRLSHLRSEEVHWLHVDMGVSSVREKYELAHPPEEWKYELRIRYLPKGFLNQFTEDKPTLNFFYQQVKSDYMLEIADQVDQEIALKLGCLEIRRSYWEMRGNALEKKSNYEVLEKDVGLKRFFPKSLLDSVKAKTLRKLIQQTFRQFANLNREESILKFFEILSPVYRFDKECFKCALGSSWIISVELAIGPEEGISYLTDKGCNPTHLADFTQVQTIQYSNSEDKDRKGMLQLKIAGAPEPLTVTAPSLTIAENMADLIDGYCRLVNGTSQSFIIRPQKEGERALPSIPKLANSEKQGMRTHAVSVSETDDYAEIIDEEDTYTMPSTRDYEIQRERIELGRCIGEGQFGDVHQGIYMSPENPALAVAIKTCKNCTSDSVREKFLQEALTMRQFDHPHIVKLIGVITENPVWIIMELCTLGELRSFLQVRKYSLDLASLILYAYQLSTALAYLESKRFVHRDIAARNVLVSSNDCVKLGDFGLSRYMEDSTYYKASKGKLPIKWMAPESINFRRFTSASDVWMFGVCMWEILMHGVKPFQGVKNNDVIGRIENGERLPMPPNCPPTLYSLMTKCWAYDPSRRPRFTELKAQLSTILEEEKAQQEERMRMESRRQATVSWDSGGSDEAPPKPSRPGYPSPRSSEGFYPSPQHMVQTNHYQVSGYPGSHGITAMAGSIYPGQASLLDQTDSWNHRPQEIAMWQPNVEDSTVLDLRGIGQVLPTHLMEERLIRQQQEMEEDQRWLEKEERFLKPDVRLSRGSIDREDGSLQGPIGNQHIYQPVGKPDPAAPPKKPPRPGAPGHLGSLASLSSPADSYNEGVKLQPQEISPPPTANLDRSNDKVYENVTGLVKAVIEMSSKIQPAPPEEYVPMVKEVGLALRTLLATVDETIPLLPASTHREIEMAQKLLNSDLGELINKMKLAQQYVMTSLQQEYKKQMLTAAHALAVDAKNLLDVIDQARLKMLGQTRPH

| SMILES | composite z-score |
| --- | --- |
| O=C(NCC(O)CO)[C@]1(Cc2ccccc2)N=C(c2ccc(OCCCO)cc2)O[C@@H]1c1ccccc1 (stereo partly specified) | 0.774 |
| O=C(CS)NCCCCCNC(=O)[C@H]1C[C@H]2C(=O)N3CCC[C@H]3C(=O)N2[C@H]1c1ccc(O)cc1 | -0.384 |
| COc1cccc([C@H]2N[C@H](C(=O)O)CC[C@@H]2C)c1 | 0.163 |
| CC(C)[Si]1(C(C)C)O[C@@H](c2ccccc2)c2cc(C3CC3)nc(-c3ccc(Oc4ccccc4)cc3)c21 | -0.323 |
| CC(=O)Nc1ccc([C@H]2[C@H](C)CC[C@H]3C(=O)N4[C@@H](CC[C@@H](C)[C@@H]4c4ccc(NC(C)=O)cc4)C(=O)N32)cc1 | 0.558 |
| COc1cc2c(cc1OC)CN(C(=O)[C@@H]1[C@H]3C(=O)O[C@H](c4ccccc4)[C@H](c4ccccc4)N3[C@H](c3ccccc3OCCO)[C@@]13C(=O)Nc1ccccc13)CC2 | 0.702 |
| [N-]=[N+]=NCc1ccccc1C[C@@]1(C(=O)N2CCOCC2)N=C(c2ccc(OCCCO)cc2)O[C@@H]1c1ccccc1N=[N+]=[N-] | 0.662 |
| C=CC[C@]1(C(=O)OC)N=C(c2ccc(OCCCO)cc2)O[C@H]1c1ccccc1CN=[N+]=[N-] | 0.5 |
| CO[C@]12C=C(Br)[C@@H](C[C@@H]1c1ccccc1)[C@@]1(CO1)C2=O | -0.259 |
| C[C@]1(C(=O)NCc2ccccc2)c2ccccc2C(=O)N(Cc2cc(C(F)(F)F)cc(C(F)(F)F)c2)[C@H]1c1ccc(CO)cc1 | 0.415 |

These compounds were tested on Fibrinogen (Alexa647-labelled) (assay: fibrinogen binders on compound microarrays, profiling panel, artefact control for SMM control-protein annotation, biochemical, small-molecule microarray, 635/667 nm fluorescence (AID 1131;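 note: z-score merges 667 nm fluorescence with per-spot signal-to-noise over triplicate slides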)). Details: fibrinogen-A647 binding fluorescence, higher = more signal.

| SMILES | composite z-score |
| --- | --- |
| C=C(COC)/C(=C/C[C@@H](OC(C)=O)c1cccc(OCCO)c1)c1cc(C(=O)OC)ccc1OC | -1.09 |
| CC(C)(C)OC(=O)CC[C@]1(C(=O)NCCN2CCOCC2)N=C(c2ccc(OCCCO)cc2)O[C@H]1c1ccccc1CN=[N+]=[N-] | 0.75 |
| CC(=O)NCCCC[C@@H]1NC(=O)[C@@H]2C[C@H](C(=O)NCCCCCCN(C)C)[C@H](c3ccc(O)cc3)N2C1=O | 0.53 |
| Cc1ccc(S[C@]2(C(=O)O)CC(=O)N(Cc3ccccc3)[C@@H]2c2ccc(CO)cc2)cc1 | 0.0619 |
| O=C1c2ccccc2[C@](Cc2ccccc2I)(C(=O)NCC(F)(F)F)[C@H](c2ccc(CO)cc2)N1Cc1ccccc1C(F)(F)F | 0.351 |
| O=C1OCCC=C[C@H]2OC34C=CCN(Cc5ccccc5)C(=O)[C@H]3N(CCO)C(=O)[C@@H]4C12 (stereo partly specified) | -1.89 |
| C=CCNC(=O)[C@H]1[C@@H]2C(=O)O[C@@H](c3ccccc3)[C@@H](c3ccccc3)N2[C@@H](c2ccccc2OCCO)[C@]12C(=O)N(C(=O)OCCOC)c1ccc(C#CCC(C(=O)OC)C(=O)OC)cc12 | 0.709 |
| COc1ccc([Si](C)(C)[C@H]2[C@H](CC(=O)N3Cc4ccccc4C[C@H]3CO)O[C@@]3(C(=O)N(Cc4cccc(N5CCOC5=O)c4)c4ccccc43)[C@@H]2C)cc1 | -0.235 |
| CC(C)N1CC=CC23O[C@@H]4/C=C\CCCOC(=O)C4[C@H]2C(=O)N(CCO)[C@@H]3C1=O (stereo partly specified) | -0.508 |
| CC(C)CN1C(=O)[C@@]2(Cc3ccccc31)c1ccccc1C(=O)N(C1CCCCC1)[C@H]2c1ccc(CO)cc1 | -1.04 |
| COc1cccc([C@@H]2[C@@H](C)CC[C@H]3C(=O)N4[C@H](c5cccc(OC)c5)[C@@H](C)CC[C@H]4C(=O)N23)c1 | 0.817 |
| CO[C@H]1COC(=O)[C@H](Cc2ccccc2)NC(=O)CC=C[C@@H](C)[C@H](OC)COC(=O)CC=C[C@@H]1C | 0.256 |
| CO[C@H]1COC(=O)[C@@H](OCc2ccccc2)C=C[C@H](C)[C@@H](OC)COC(=O)[C@H](OCc2ccccc2)C=C[C@@H]1C | -0.305 |
| O=C1O[C@@H](c2ccccc2)[C@@H](c2ccccc2)N2[C@@H](c3ccc(O)cc3)[C@]3(C(=O)Nc4ccccc43)[C@@H](C(=O)N3CCN(c4ncccn4)CC3)[C@H]12 | 0.179 |
| O=C1O[C@@H](c2ccccc2)[C@@H](c2ccccc2)N2[C@@H](c3ccc(O)cc3)[C@]3(C(=O)Nc4ccc(C#CC5(O)CCCCCC5)cc43)[C@@H](C(=O)Nc3nc4ccccc4s3)[C@H]12 | 0.886 |
| C=CC[C@]1(C(N)=O)N=C(c2ccc(OCCCO)cc2)O[C@H]1c1ccccc1CN=[N+]=[N-] | 1.01 |
| COCCOC(=O)N1C(=O)[C@@]2(c3cc(C#CCCO)ccc31)[C@H](C(=O)N1CCCCCCC1)[C@H]1C(=O)O[C@H](c3ccccc3)[C@H](c3ccccc3)N1[C@@H]2c1ccc(O)cc1 | 0.555 |
| C=CCOC(=O)[C@@H]1[C@H]2C(=O)O[C@H](c3ccccc3)[C@H](c3ccccc3)N2[C@H](c2ccc(OCCOC(=O)[C@H]3C[C@H]4C(=O)N5CCC[C@H]5C(=O)N4[C@H]3c3ccc(O)cc3)cc2)[C@@]12C(=O)Nc1ccccc12 | 0.81 |

| SMILES | composite z-score |
| --- | --- |
| CO[C@H]1COC(=O)CC=C[C@@H](C)COC(=O)[C@@H](C)NC(=O)CC=C[C@@H]1C | -0.943 |
| C=CCN1C(=O)[C@@]2(O[C@@H](CCn3cc([C@H](O)c4ccccc4)nn3)[C@H]([Si](C)(C)c3ccc(OC)cc3)[C@H]2C)c2cc(N3CCOC3=O)ccc21 | -0.285 |
| CCCC/C=C/[C@H]([C@@H](O)Cc1ccccc1)N(CC#Cc1ccccc1)Cc1ccccc1Br | -0.986 |
| CCOC(=O)[C@H]1C/C=C/C[C@H](C(=O)OCC)C(=O)O[C@H]2[C@@H](OC)O[C@H](CO)[C@@H](OC(=O)Nc3ccc(Br)cc3)[C@@H]2OC1=O | 0.708 |
| COC(=O)c1c(CC[C@@H](CO)NC(=O)N[C@H](Cn2cc(-c3cncn3C)nn2)C(C)C)oc(C(C)=O)c1C(=O)OC | -0.0397 |
| COc1ccc([Si](C)(C)[C@H]2[C@H](CCO)O[C@@]3(C(=O)N(Cc4ccc(N5CCCCC5=O)cc4)c4ccccc43)[C@@H]2C)cc1 | 0.903 |
| O=C1c2ccccc2[C@](Cc2ccccc2I)(C(=O)O)[C@H](c2ccc(CO)cc2)N1C1CCCCC1 | 0.801 |
| CCCNC(=O)[C@@]1(Sc2ccc(C)cc2)CC(=O)N(Cc2ccccc2Cl)[C@@H]1c1ccc(CO)cc1 | 0.789 |
| O=C(NCC(O)CO)[C@]1(Cc2ccccc2)N=C(c2ccc(OCCCO)cc2)O[C@@H]1c1ccccc1 (stereo partly specified) | 0.601 |
| O=C(CS)NCCCCCNC(=O)[C@H]1C[C@H]2C(=O)N3CCC[C@H]3C(=O)N2[C@H]1c1ccc(O)cc1 | -0.743 |
| COc1cccc([C@H]2N[C@H](C(=O)O)CC[C@@H]2C)c1 | 0.363 |
| CC(C)[Si]1(C(C)C)O[C@@H](c2ccccc2)c2cc(C3CC3)nc(-c3ccc(Oc4ccccc4)cc3)c21 | -0.812 |
| CC(=O)Nc1ccc([C@H]2[C@H](C)CC[C@H]3C(=O)N4[C@@H](CC[C@@H](C)[C@@H]4c4ccc(NC(C)=O)cc4)C(=O)N32)cc1 | 0.798 |
| COc1cc2c(cc1OC)CN(C(=O)[C@@H]1[C@H]3C(=O)O[C@H](c4ccccc4)[C@H](c4ccccc4)N3[C@H](c3ccccc3OCCO)[C@@]13C(=O)Nc1ccccc13)CC2 | 0.833 |
| [N-]=[N+]=NCc1ccccc1C[C@@]1(C(=O)N2CCOCC2)N=C(c2ccc(OCCCO)cc2)O[C@@H]1c1ccccc1N=[N+]=[N-] | 0.9 |
| C=CC[C@]1(C(=O)OC)N=C(c2ccc(OCCCO)cc2)O[C@H]1c1ccccc1CN=[N+]=[N-] | -0.268 |
| CO[C@]12C=C(Br)[C@@H](C[C@@H]1c1ccccc1)[C@@]1(CO1)C2=O | -0.0226 |
| C[C@]1(C(=O)NCc2ccccc2)c2ccccc2C(=O)N(Cc2cc(C(F)(F)F)cc(C(F)(F)F)c2)[C@H]1c1ccc(CO)cc1 | 0.749 |

Reference: PubChem BioAssay
